Data as given in PubChem BioAssay (NCI).
Compounds without any hit were thinned out: in the full panel of roughly 83,000, 20% have a hit.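 Negative percent growth values reflect cell death: -40 means 40% of the cells present at the start died, and -100 means all died.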 Active and inactive are the calls of the source. The calls were made as follows: active = growth percent below 10; inactive = the rest.

system: NCI/ADR-RES ovarian; assay: NCI-60 one-dose screen, 48 h (100 = growth as untreated, 0 = no growth, -100 = all killed); conditions: 10 µM

Row | Compound | growth
1 | CC1(C)CNC(=O)N1 | 109% (inactive)
2 | Nc1ccn([C@@H]2O[C@H](COP(=O)(O)O[C@@H]3C[C@H](n4cc(F)c(=O)[nH]c4=O)O[C@@H]3COP(=O)(O)O[C@@H]3C[C@H](n4cc(F)c(=O)[nH]c4=O)O[C@@H]3COP(=O)(O)O[C@@H]3C[C@H](n4cc(F)c(=O)[nH]c4=O)O[C@@H]3COP(=O)(O)O[C@@H]3C[C@H](n4cc(F)c(=O)[nH]c4=O)O[C@@H]3COP(=O)(O)O[C@@H]3C[C@H](n4cc(F)c(=O)[nH]c4=O)O[C@@H]3COP(=O)(O)O[C@@H]3C[C@H](n4cc(F)c(=O)[nH]c4=O)O[C@@H]3COP(=O)(O)O[C@@H]3C[C@H](n4cc(F)c(=O)[nH]c4=O)O[C@@H]3COP(=O)(O)O[C@@H]3C[C@H](n4cc(F)c(=O)[nH]c4=O)O[C@@H]3COP(=O)(O)O[C@@H]3C[C@H](n4cc(F)c(=O)[nH]c4=O)O[C@@H]3COP(=O)(O)O[C@@H]3C[C@H](n4cc(F)c(=O)[nH]c4=O)O[C@@H]3COP(=O)(O)OCCOCCOCCOCCOCCOCCO)[C@H](O)C2O)c(=O)n1 (stereo partly drawn) | 39.5% (inactive)
3 | CCCCN(CCCC)c1ccc(C(=NC(C)CCCN(CC)CC)c2ccc(N(C)C)cc2)cc1 (stereo not drawn) | -51% (active)
4 | Cc1nc2cc(-n3c(-c4ccc(F)cc4)nc4ccccc4c3=O)ccc2n1Cc1ccccc1 | 6.09% (active)
5 | CN(C)Cc1cccs1 | 101% (inactive)
6 | CCCCCCCCCCCCc1ccc(C(=O)/C=C/C(=O)O)cc1 | 100% (inactive)
7 | Nc1nsc(C(=O)c2ccc(O)cc2)n1 | 103% (inactive)
8 | O=C(CSc1nnc(-c2ccc(Cl)cc2)o1)c1ccccc1 | 94.9% (inactive)
9 | NC1CCC(Nc2nc(NCc3ccc(-c4cccs4)nc3)c3ncn(C4CCCC4)c3n2)CC1 (stereo not drawn) | 38.1% (inactive)
10 | CCCCOCC(=O)NC(NP(=O)(N(C)C)N(C)C)C(Cl)(Cl)Cl (stereo not drawn) | 105% (inactive)
11 | CCOc1ccc(-n2cc(-c3ccc(N(C)C)cc3)[n+]3c2CCCCC3)cc1 | 92.8% (inactive)
12 | CCC1(C)OC(=O)NC1=O (stereo not drawn) | 95.9% (inactive)
13 | CC(=O)Nc1ccc(Sc2ccc(NC(C)=O)cc2)cc1 | 95.7% (inactive)
14 | O=C1CC[C@@H](C(=O)N[C@H]2CSSC[C@@H](C(=O)NCCc3ccccc3)NC(=O)[C@H](Cc3ccccc3)NC(=O)[C@@H]3CCCN3C(=O)[C@@H]3CCCN3C2=O)N1 | 99.8% (inactive)
15 | O=C1CC(c2cccc(-c3cccnc3)c2)=Nc2ccc(Br)cc2N1 | 19% (inactive)
16 | Clc1cc(Cl)c(OCCCCCCN2CCNCC2)c(Cl)c1 | 75.8% (inactive)
17 | CCCCCC(CCC)COC(=O)c1ccc(OC)cc1 (stereo not drawn) | 103% (inactive)
18 | O=c1oc2cc(OS(=O)(=O)C3CC3)ccc2c2c1CCCCCC2 | 68.4% (inactive)
19 | C=C1C(=O)O[C@H]2[C@H]1CC/C(COC(=O)OCCCCCOC(=O)OC/C1=C/CC[C@@]3(C)O[C@H]3[C@H]3OC(=O)C(=C)[C@@H]3CC1)=C\CC[C@@]1(C)O[C@@H]21 | 42.5% (inactive)

Row | Compound | growth
20 | CCOC(=O)c1c(Cl)c2c(n1Cc1cccc(OC)c1)-c1oncc1CC2 | 1.8% (active)
21 | COc1cc2nc(Sc3sc(N)nc3C)n(-c3ccc(Oc4ccccc4)cc3)c(=O)c2cc1OC | 75.2% (inactive)
22 | CCCCCCCCCCN=C(c1ccc(N(C)C)cc1)c1ccc(N(C)C)cc1 | -3.13% (active)
23 | Cc1cccc2c(Nc3ccc(NS(C)(=O)=O)cc3)c3ccc([N+](=O)[O-])cc3nc12 | 66.6% (inactive)
24 | C[C@H](NC(=O)[C@@H]1CSSC[C@@H](NC(=O)Cc2nc3ccccc3cc2O)C(=O)NCC(=O)N1C)c1ccccc1 | 101% (inactive)
25 | O=C(Nc1ccc(CN2CCOCC2)cc1)c1ccc(-c2cc(Cl)ccc2Cl)o1 | 46.9% (inactive)
26 | COc1c(-c2c3sc(=O)[nH]c3nc3c2c(=O)[nH]n3C(C)C)cc2c(c1OC)OCO2 | 99.8% (inactive)
27 | COc1ccc(-c2nnc(SCC(=O)c3ccccc3)o2)cc1 | 91.9% (inactive)
28 | S=c1c2ncccc2c(-c2ccccn2)nn1Cc1ccccn1 | 103% (inactive)
29 | COc1cc(C2C=C(c3ccc(Cl)c(Cl)c3)N=C3SC(C)=CN32)cc(OC)c1OC (stereo not drawn) | 81.3% (inactive)
30 | O=C(NCCc1nccs1)c1cnc2c(S)cccc2c1 | 5.32% (active)
31 | N#Cc1c(-c2ccccc2)nc(SCC(=O)N2CCOCC2)[nH]c1=O | 103% (inactive)
32 | CCCCCCN=C(N)CCCCCCCCCCC(N)=NCCCCCC | 84% (inactive)
33 | CNC(=O)c1cc(Oc2ccc(NC(=O)Nc3ccc(Cl)c(C(C)(C)C)c3)c(F)c2)ccn1 | 40.2% (inactive)
34 | CN(C)c1ccc2c(c1)OC(N)=C(C#N)C2c1ccc2c(c1)CCO2 (stereo not drawn) | 3% (active)
35 | CCc1c(C(=O)NCc2c(O)ccc3cccc(O)c23)[nH]c(C)c1C(C)=O | 29.2% (inactive)
36 | CC(=O)c1ccc(NCn2nc(-c3ccc(Cl)cc3)oc2=S)cc1 | 101% (inactive)
37 | COC(=O)c1cnc2c(c1)Oc1ccc(Cl)cc1-c1cc(C)nn1-2 | 70.3% (inactive)
38 | Clc1cc(Cl)c(Cl)c(-c2nc(-c3cccnc3)cs2)c1 | 85.1% (inactive)
